From PubChem BioAssay (NCATS) come the findings set out here.

A short description of experiment [1]: Cell Viability - BJ (AID 421).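 Also: potency is read from the fitted curve at half-maximal effect; cells exposed to compound for 40 hours at 37 °C before readout.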 As to conditions: BJ fibroblast viability, qHTS. Put shortly: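 Cytotoxicity in human BJ foreskin fibroblasts is scored as loss of cellular ATP after a 40-hour exposure, measured by luciferase luminescence. Controls are DMSO and 100 uM tamoxifen.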
(In general: Quantitative high-throughput screening tests each substance at several concentrations.)

Experiment [2] is described as follows: Cell Viability - Jurkat (AID 426;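 active = dose-dependent loss of cell ATP signal giving a full or clear fitted curve, ranked by lower potency value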; also: potency is read from the fitted curve at half-maximal effect). The settings on record: qHTS. The method in brief:
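qHTS, 1536-well; Jurkat E6-1, 5000 cells/well, complete medium; cpd 40 hr, 37 °C; CellTiter-Glo 20 min RT; luminescence. AC50 by Hill fit.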

The nature of experiment [3]: Cell Viability - Hek293 (AID 427;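 active = compounds whose dose-response curve shows a full or clear partial loss of cell viability, called from curve shape rather than a numeric limit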;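 also: potency is read from the fitted curve at half-maximal effect; cells exposed to compound for 40 hours at 37 °C before reading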). The settings on record: qHTS. Put shortly: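 qHTS, human embryonic kidney (adenovirus-transformed) cells; 40 hr cpd, 37 °C; CellTiter-Glo ATP luminescence. Norm: DMSO = 0, 100 uM tamoxifen = 100% inhibition. Hill-fit AC50.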
The nature of experiment [4]: Cell Viability - HepG2 (AID 433).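 Also: potency is read from the fitted curve at half-maximal effect; potency for ATP loss meaning cytotoxicity.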 As to conditions: qHTS. The method in brief: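 Read-out is luciferase-based quantitation of cellular ATP as a measure of viable HepG2 cells after 40 h treatment at 37 °C. Signal decrease is scaled between DMSO-only and 100 uM tamoxifen controls, with AC50 fitted by the Hill equation.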
Experiment [5] in a line: Cell Viability - MRC5 (AID 434).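 Also: potency is read from the fitted curve at half-maximal effect; potency reflects cytotoxicity seen as loss of intracellular ATP.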 The settings on record: MRC5 lung fibroblast viability, qHTS. The method in brief:
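MRC5 normal human lung fibroblasts (1500/well) were treated with compounds for 40 hr at 37 °C in complete medium, and viable cells were measured as intracellular ATP by CellTiter-Glo luminescence. AC50 came from Hill fits, normalized to DMSO and 100 uM tamoxifen.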

Experiment [6] is described as follows: Cell Viability - SK-N-SH (AID 435).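 Also: potency is read from the fitted curve at half-maximal effect; compound exposure lasted 40 h at 37 °C.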 As to conditions: SK-N-SH neuroblastoma cell viability qHTS. The method in brief: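 Luminescent ATP signal served as the viability read-out after 40 hours of compound treatment of human neuroblastoma SK-N-SH cells. Concentration-response data, scaled between DMSO and 100 uM tamoxifen, gave AC50 values by standard Hill modeling.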

Experiment [7] deals with Mitogen-activated protein kinase 10 (Mus musculus) (UniProt Q61831). The experiment can be described thus: JNK3 AlphaScreen Assay (AID 530; active = well fitted curve in either direction with a large enough effect, not every such curve was filed as active;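 also: kinase came from lysate of stimulated human HepG2 cells; signal reports phosphorylation of biotinylated GST-cJun 1-79 at Ser73 with 10 µM ATP; % is scaled to controls: 0 for no effect and ±100 for the full control effect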). As to conditions: JNK3 lysate, c-Jun phosphorylation; series mostly up to 57.1 µM. The method in brief:
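Inhibitors reduce antibody binding to phosphorylated biotin-cJun, lowering AlphaScreen luminescence. Lysates from HepG2 cells pre-activated by IL-1beta plus TNF-alpha supplied JNK3; compounds were titrated.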
In general terms: Bead proximity is the source of the signal in Alpha formats.

A short description of experiment [8]: Cell Viability - N2a (AID 540; active = well fitted curve in the direction sought with a large enough effect; an effect the other way counts as inactive or inconclusive; also: nearly all actives have a fitted effect of over 45% in size; also: potency is read from the fitted curve at half-maximal effect;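 as to activity change, negative = cytotoxicity: plate controls were DMSO alone for no effect and tamoxifen control for full effect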). The settings on record: N2a mouse neuroblastoma cell viability; activity change, negative = cytotoxicity: at 92.2 µM (top of the series). The method in brief:
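Luminescent ATP signal (CellTiter-Glo, 20 min at room temperature) served as the viability read-out after N2a cells were treated with compounds for 40 hours at 37 °C. Concentration-response data were fitted to the Hill equation for AC50.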

Experiment [9] in a line: Cell Viability - NIH 3T3 (AID 541; active = well fitted curve in the direction sought with a large enough effect; an effect the other way counts as inactive or inconclusive;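 also: plate controls were DMSO alone for no effect and tamoxifen positive control for full effect; nearly all actives have a fitted effect of over 25% in size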). The settings on record: NIH 3T3 cell viability, qHTS; activity change, negative = cytotoxicity: at 92.2 µM (top of the series). Put shortly:
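Luminescent ATP signal (CellTiter-Glo) served as the viability read-out after NIH 3T3 cells were exposed to compounds over a concentration range for 40 hr at 37 °C. Hill-equation modelling of concentration-response data gave AC50.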

The nature of experiment [10]: Cell Viability - HUV-EC-C (AID 542; active = well fitted curve in the direction sought with a large enough effect; an effect the other way counts as inactive or inconclusive; also: nearly all actives have a fitted effect of over 35% in size; also: potency is read from the fitted curve at half-maximal effect; as to activity change, negative = cytotoxicity: % is scaled to controls: 0 for no effect and ±100 for the full control effect). As to conditions: HUV-EC-C endothelial cell viability, qHTS; series mostly up to 92.2 µM. The method in brief:
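qHTS cytotoxicity: HUV-EC-C, 1000 cells/well, 5 hr settle, compound 40 hr 37 °C, CellTiter-Glo, luminescence. AC50 via Hill equation.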

The structures appear in SMILES notation. Inconclusive results are not listed. A number with no mark means an inactive call. Activity calls are given as the source filed them. Unless noted, calls follow the shape of the full dose curve.

As to `O=C1OC(=O)c2cc([N+](=O)[O-])ccc21`, the Potency in experiment [1], in [2], in experiment [3], in [4], in experiment [5] and in experiment [6] was greater than 92 µM each time. In experiment [7], the compound was called inactive. Besides, in [8], the activity change, negative = cytotoxicity was -2.26%. Moreover, the Potency entry in experiment [9] and in experiment [10] was “inactive” each time.

`O=C1OC(=O)c2c(Br)c(Br)c(Br)c(Br)c21`: the Potency in experiment [1], in [2], in experiment [3], in [4], in experiment [5] and in experiment [6] was greater than 92 µM in each case. For the same compound, the compound was called inactive in [7]. In [8], the activity change, negative = cytotoxicity is -3.13%. The Potency entry in experiment [9] and in experiment [10] was “inactive” throughout.

`NC(=O)NC(N)=O`: the Potency in [1], in [2], in [3], in experiment [4], in experiment [5] and in [6] was greater than 92 µM throughout. The outcome in experiment [7] was inactive. Further, the activity change, negative = cytotoxicity in experiment [8] is -8.97%. Also, the Potency entry in experiment [9] and in experiment [10] was “inactive” in each case.

Consider `C=CC(=O)NC(C)C`, for which the Potency in [1], in experiment [2], in experiment [3], in experiment [4], in [5] and in experiment [6] was greater than 92 µM throughout. Also, in experiment [7], the compound was called inactive. Moreover, the activity change, negative = cytotoxicity in experiment [8] was 4.17%. The Potency entry in experiment [9] and in [10] was “inactive” each time.

Consider `C=Cc1ccccn1`, for which the Potency in [1], in experiment [2], in [3], in experiment [4], in experiment [5] and in [6] was greater than 92 µM each time. The result in experiment [7] was inactive. In addition, the activity change, negative = cytotoxicity in experiment [8] was 5.72%. The Potency result in experiment [9] and in experiment [10] was “inactive” throughout.

In the case of `CC(=O)OCCC(C)C`, the Potency in experiment [1], in experiment [2], in [3], in experiment [4], in [5] and in [6] was greater than 92 µM each time. For the same compound, the compound was classed as inactive in experiment [7]. Also, in experiment [8], the activity change, negative = cytotoxicity was -1.72%. The Potency result in experiment [9] and in experiment [10] was “inactive” in each case.

For `CC(=O)Nc1ccc(N)cc1`, the Potency in experiment [1], in [2], in experiment [3], in [4], in experiment [5] and in experiment [6] was greater than 92 µM each time. Moreover, the compound was classed as inactive in [7]. The activity change, negative = cytotoxicity in experiment [8] was 4.55%. The Potency entry in experiment [9] and in [10] was “inactive” in each case.

On to `Cc1cc(C(=O)O)ccc1[N+](=O)[O-]`, for which the Potency in experiment [1], in experiment [2], in experiment [3], in experiment [4], in experiment [5] and in experiment [6] was greater than 92 µM in each case. Also, the compound was called inactive in [7]. Also, the activity change, negative = cytotoxicity in [8] was 4.23%. Besides, the Potency result in [9] and in experiment [10] was “inactive” each time.

Consider `Cc1ccco1`, for which the Potency in experiment [1], in [2], in [3], in [4], in experiment [5] and in [6] was greater than 92 µM in each case. Also, in experiment [7], the result was inactive. The activity change, negative = cytotoxicity in experiment [8] is 0.379%. Also, the Potency entry in [9] and in [10] was “inactive” in each case.

In the case of `Nc1cccc([N+](=O)[O-])c1`, the Potency in experiment [1], in experiment [2], in [3], in experiment [4], in experiment [5] and in experiment [6] was greater than 92 µM in each case. Besides, the call in [7] was inactive. Further, the activity change, negative = cytotoxicity in [8] was -10.1%. Further, the Potency entry in experiment [9] and in experiment [10] was “inactive” throughout.

On to `Nc1ccc(F)cc1F`, for which the Potency in experiment [1], in experiment [2], in experiment [3], in experiment [4], in experiment [5] and in [6] was greater than 92 µM throughout. The compound was called inactive in experiment [7]. For the same compound, the activity change, negative = cytotoxicity in [8] is -8.92%. The Potency result in [9] and in [10] was “inactive” each time.

For the compound `CC(C)(O)C(=O)O`, the Potency in experiment [1], in [2], in experiment [3], in [4], in experiment [5] and in experiment [6] was greater than 92 µM throughout. Besides, the call in [7] was inactive. Also, in experiment [8], the activity change, negative = cytotoxicity was 4.75%. The Potency result in [9] and in experiment [10] was “inactive” in each case.

For `CC(=C/C=C/C(C)=C/C=C/C=C(C)/C=C/C=C(C)/C=C/C(=O)O)/C=C/C(=O)O`, the Potency in experiment [1], in experiment [2], in experiment [3], in experiment [4], in experiment [5] and in experiment [6] was greater than 92 µM throughout. In experiment [7], the compound was called inactive. The activity change, negative = cytotoxicity in experiment [8] was -0.984%. The Potency result in experiment [9] and in experiment [10] was “inactive” throughout.

As to `CC1=C(/C=C/C(C)=C/C=C/C(C)=C\C=O)C(C)(C)CCC1`, the Potency in experiment [1] was 24.4 µM (active); in experiment [2] it was 22.2 µM (active); in [3], 51.9 µM (active); in experiment [4] it was 66.1 µM (active); in [5], 39.8 µM (active); in experiment [6], 31.7 µM (active). Moreover, the figures for the Potency in [8] and in [10] were 25.1 µM (active) and 31.6 µM (active), respectively. The call in experiment [7] was inactive. Also, the activity change, negative = cytotoxicity in experiment [9] is -120% (active).

`O=C(O)c1ccc(CO)o1`: the Potency in experiment [1], in [2], in experiment [3], in [4], in experiment [5] and in experiment [6] was greater than 92 µM each time. Moreover, the call in [7] was inactive. In addition, the activity change, negative = cytotoxicity in [8] is -2.4%. In addition, the Potency entry in experiment [9] and in [10] was “inactive” throughout.

On to `COc1ccc(N)c(C)c1`, for which the Potency in experiment [1], in experiment [2], in experiment [3], in experiment [4], in experiment [5] and in experiment [6] was greater than 92 µM in each case. Besides, the call in [7] was inactive. For the same compound, the activity change, negative = cytotoxicity in experiment [8] is 11.2%. Besides, the Potency entry in experiment [9] and in experiment [10] was “inactive” each time.

With `C(=C/c1ccccc1)/c1ccccc1`, the Potency in experiment [1], in experiment [2], in experiment [3], in [4], in experiment [5] and in [6] was greater than 92 µM throughout. The outcome in experiment [7] was inactive. In experiment [8], the activity change, negative = cytotoxicity was -0.717%. The Potency entry in [9] and in [10] was “inactive” each time.
